From the supplement of paper PMC10849652
The full data set covers some 7,900 targets. This sample favours those with a hit. About 0.6% of all pairs of compound and target were hits. Unmarked numbers belong to inactive results.

Legend:
Assay in all cases: log2 fold change, soluble protein after heating vs DMSO (PISA); higher = thermal stabilisation; K562 cells, 10 uM, 30 min; active = over 0.2 and 3.5 SD of the protein, either way, in both replicates (recomputed)
[1] = compound: CS(=O)(=O)c1ccc(-c2cnc(N)c(C(=O)Nc3ccccc3)n2)cc1
Outline: (§1)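 K562 cells at 2×10^6 cells/mL were treated for 30 min with 10 μM compound, and aliquots were heated for 3 min over 48°C-58°C before pooling. Extraction used PBS with 0.5% NP-40 at 4°C, and soluble protein was the supernatant after 21,000xg for 90 min, measured by TMTpro 16plex LC-MS/MS with channel sums equalised. Thermal stability values, relative to control samples and from duplicates, are log2 fold changes.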

crizotinib = compound: C[C@@H](Oc1cc(-c2cnn(C3CCNCC3)c2)cnc1N)c1c(Cl)ccc(F)c1Cl [crizotinib]
Outline: as §1

[2] = compound: C[C@@H]1COCCN1C2=NC(=NC(=C2)C3(CC3)S(=O)(=O)C)C4=C5C=CNC5=CC=C4
Outline: as §1

[3] = compound: C[C@H](C1=CC=C(C=C1)C(=O)NC2=C3C=CNC3=NC=C2)N
Outline: as §1

duvelisib = compound: C[C@H](Nc1ncnc2nc[nH]c12)c1cc2cccc(Cl)c2c(=O)n1-c1ccccc1 [duvelisib]
Outline: as §1

gandotinib = compound: Cc1cc(Nc2cc(CN3CCOCC3)c3nc(C)c(Cc4ccc(Cl)cc4F)n3n2)n[nH]1 [gandotinib]
Outline: as §1

tozasertib = compound: Cc1cc(Nc2cc(N3CCN(C)CC3)nc(Sc3ccc(NC(=O)C4CC4)cc3)n2)n[nH]1 [tozasertib]
Outline: as §1

[4] = compound: Cc1cc(SCc2sc(-c3ccc(C(F)(F)F)cc3)nc2C)ccc1OCC(=O)O
Outline: as §1

doramapimod = compound: Cc1ccc(-n2nc(C(C)(C)C)cc2NC(=O)Nc2ccc(OCCN3CCOCC3)c3ccccc23)cc1 [doramapimod]
Outline: as §1

ispinesib = compound: Cc1ccc(C(=O)N(CCCN)[C@@H](c2nc3cc(Cl)ccc3c(=O)n2Cc2ccccc2)C(C)C)cc1 [ispinesib]
Outline: as §1

bafetinib = compound: Cc1ccc(NC(=O)c2ccc(CN3CC[C@H](N(C)C)C3)c(C(F)(F)F)c2)cc1Nc1nccc(-c2cncnc2)n1 [bafetinib]
Outline: as §1

[5] = compound: Cc1cccc(CC(=O)N2CCc3c2ccc(-c2cn(C)c4ncnc(N)c24)c3F)n1
Outline: as §1

nilotinib = compound: Cc1cn(-c2cc(NC(=O)c3ccc(C)c(Nc4nccc(-c5cccnc5)n4)c3)cc(C(F)(F)F)c2)cn1 [nilotinib]
Outline: as §1

[6] = compound: Cc1nc(Nc2n[nH]c3c2CN(C(=O)N[C@H](CN(C)C)c2ccccc2)C3(C)C)c2sccc2n1
Outline: as §1

dasatinib = compound: Cc1nc(Nc2ncc(C(=O)Nc3c(C)cccc3Cl)s2)cc(N2CCN(CCO)CC2)n1 [dasatinib]
Outline: as §1

[7] = compound: Cc1ncc(-c2ccnc(Nc3ccc(S(C)(=O)=O)cc3)n2)n1C(C)C
Outline: as §1

[8] = compound: Cn1cc(-c2ccc3c(c2)CCN3C(=O)Cc2cccc(C(F)(F)F)c2)c2c(N)ncnc21
Outline: as §1

[9] = compound: Cn1cc(-c2ccc3nnc(C(F)(F)c4ccc5ncccc5c4)n3n2)cn1
Outline: as §1

tipifarnib = compound: Cn1cncc1[C@@](N)(c1ccc(Cl)cc1)c1ccc2c(c1)c(-c1cccc(Cl)c1)cc(=O)n2C [tipifarnib]
Outline: as §1

mubritinib = compound: FC(F)(F)c1ccc(/C=C/c2nc(COc3ccc(CCCCn4ccnn4)cc3)co2)cc1 [mubritinib]
Outline: as §1

Chain of UniProt P36507 (P36507 whole entry, looked up): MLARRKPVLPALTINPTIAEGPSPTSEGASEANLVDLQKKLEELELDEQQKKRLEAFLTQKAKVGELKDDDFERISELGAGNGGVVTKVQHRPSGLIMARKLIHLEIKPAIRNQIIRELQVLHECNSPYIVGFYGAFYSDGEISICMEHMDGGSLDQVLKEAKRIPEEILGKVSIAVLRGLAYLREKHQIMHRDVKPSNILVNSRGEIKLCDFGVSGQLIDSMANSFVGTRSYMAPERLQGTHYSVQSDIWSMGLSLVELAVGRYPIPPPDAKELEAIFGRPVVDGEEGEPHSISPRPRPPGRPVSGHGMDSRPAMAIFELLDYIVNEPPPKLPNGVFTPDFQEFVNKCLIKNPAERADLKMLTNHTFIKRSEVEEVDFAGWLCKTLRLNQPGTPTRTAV
Chain of UniProt O95568 (O95568 whole entry, looked up): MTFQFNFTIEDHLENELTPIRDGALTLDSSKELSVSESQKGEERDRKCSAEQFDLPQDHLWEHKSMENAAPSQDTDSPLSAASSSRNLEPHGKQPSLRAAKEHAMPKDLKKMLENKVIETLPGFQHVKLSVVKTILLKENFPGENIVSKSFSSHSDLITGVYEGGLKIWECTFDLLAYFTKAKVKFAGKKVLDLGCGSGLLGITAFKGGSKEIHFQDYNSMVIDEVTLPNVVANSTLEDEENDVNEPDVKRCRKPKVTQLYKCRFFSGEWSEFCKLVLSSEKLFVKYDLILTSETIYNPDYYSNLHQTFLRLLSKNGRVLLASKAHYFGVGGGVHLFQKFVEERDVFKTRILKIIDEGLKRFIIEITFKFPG
Chain of UniProt Q8NC56 (Q8NC56 whole entry, looked up): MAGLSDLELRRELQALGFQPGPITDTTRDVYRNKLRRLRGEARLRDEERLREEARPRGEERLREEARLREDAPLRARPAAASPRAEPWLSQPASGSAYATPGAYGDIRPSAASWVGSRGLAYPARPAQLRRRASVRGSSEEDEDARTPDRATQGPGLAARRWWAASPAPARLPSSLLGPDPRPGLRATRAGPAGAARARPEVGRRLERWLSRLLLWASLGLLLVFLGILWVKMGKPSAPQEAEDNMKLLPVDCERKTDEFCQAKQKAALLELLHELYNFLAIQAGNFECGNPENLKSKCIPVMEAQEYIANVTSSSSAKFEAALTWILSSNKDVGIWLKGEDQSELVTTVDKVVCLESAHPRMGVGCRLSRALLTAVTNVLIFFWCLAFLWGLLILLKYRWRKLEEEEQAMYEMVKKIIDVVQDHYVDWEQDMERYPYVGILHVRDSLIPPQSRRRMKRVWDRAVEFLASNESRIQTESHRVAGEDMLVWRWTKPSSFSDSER
Chain of UniProt O14733 (O14733 whole entry, looked up): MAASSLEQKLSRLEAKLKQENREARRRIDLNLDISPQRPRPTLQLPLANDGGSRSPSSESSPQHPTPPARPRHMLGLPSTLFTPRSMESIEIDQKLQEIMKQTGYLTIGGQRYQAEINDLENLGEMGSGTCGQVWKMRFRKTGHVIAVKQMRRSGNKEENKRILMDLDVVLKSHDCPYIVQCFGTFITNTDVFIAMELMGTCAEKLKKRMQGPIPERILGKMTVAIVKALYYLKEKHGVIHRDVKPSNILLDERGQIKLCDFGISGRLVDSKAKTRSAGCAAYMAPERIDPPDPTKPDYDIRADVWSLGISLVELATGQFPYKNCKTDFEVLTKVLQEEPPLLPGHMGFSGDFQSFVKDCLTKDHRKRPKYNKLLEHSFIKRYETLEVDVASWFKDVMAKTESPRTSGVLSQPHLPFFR
Chain of UniProt P45983 (P45983 whole entry, looked up): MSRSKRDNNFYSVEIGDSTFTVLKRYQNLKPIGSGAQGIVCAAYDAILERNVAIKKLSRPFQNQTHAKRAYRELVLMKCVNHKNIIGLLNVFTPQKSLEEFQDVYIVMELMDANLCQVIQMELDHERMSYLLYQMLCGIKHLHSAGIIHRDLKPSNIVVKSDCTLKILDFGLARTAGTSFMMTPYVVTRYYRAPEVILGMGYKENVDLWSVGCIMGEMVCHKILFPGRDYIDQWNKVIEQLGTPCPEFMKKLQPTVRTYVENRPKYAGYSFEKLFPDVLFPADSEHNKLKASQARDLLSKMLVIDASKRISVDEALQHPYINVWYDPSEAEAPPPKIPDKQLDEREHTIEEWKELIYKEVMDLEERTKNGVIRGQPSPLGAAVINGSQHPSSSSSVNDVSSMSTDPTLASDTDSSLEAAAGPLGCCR
Chain of UniProt Q32MZ4 (Q32MZ4 whole entry, looked up): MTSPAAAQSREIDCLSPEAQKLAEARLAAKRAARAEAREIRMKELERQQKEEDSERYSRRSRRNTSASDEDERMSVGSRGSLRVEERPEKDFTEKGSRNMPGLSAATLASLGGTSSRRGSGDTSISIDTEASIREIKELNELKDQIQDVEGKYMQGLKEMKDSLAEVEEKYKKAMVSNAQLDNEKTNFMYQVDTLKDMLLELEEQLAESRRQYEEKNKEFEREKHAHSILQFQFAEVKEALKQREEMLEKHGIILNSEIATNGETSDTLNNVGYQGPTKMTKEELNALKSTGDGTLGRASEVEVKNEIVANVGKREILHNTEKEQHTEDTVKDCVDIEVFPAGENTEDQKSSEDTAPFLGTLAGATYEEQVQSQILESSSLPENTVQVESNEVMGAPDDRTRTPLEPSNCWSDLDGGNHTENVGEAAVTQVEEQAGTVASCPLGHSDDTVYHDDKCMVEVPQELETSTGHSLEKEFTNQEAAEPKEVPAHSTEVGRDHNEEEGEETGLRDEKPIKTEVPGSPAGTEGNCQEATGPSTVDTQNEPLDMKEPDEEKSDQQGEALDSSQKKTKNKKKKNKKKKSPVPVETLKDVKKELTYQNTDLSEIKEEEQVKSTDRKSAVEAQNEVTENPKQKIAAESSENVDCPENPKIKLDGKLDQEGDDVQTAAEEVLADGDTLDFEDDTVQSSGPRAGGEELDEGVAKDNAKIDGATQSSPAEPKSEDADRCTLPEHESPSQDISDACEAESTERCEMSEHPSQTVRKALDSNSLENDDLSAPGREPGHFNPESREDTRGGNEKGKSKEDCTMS
Chain of UniProt P48449 (P48449 whole entry, looked up): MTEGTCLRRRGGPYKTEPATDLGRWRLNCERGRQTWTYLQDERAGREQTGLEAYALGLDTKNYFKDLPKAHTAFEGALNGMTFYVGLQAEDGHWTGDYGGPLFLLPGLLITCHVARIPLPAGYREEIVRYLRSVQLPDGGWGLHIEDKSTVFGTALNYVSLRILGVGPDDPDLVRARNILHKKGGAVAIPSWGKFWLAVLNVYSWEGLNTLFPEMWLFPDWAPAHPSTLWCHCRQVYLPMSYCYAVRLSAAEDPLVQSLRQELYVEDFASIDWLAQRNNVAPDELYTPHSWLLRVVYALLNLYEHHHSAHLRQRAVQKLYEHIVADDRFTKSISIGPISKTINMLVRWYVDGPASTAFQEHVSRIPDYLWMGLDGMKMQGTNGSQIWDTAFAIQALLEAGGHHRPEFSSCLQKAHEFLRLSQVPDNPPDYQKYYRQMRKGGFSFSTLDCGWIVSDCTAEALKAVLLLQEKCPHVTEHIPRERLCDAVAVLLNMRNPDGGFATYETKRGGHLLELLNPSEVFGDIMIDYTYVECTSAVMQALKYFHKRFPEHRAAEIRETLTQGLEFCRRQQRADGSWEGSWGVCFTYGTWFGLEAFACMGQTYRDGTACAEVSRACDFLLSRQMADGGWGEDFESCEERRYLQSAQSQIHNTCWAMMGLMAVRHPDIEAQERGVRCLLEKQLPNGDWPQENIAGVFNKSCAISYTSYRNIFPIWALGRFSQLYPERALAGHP
Chain of UniProt O95140 (O95140 whole entry, looked up): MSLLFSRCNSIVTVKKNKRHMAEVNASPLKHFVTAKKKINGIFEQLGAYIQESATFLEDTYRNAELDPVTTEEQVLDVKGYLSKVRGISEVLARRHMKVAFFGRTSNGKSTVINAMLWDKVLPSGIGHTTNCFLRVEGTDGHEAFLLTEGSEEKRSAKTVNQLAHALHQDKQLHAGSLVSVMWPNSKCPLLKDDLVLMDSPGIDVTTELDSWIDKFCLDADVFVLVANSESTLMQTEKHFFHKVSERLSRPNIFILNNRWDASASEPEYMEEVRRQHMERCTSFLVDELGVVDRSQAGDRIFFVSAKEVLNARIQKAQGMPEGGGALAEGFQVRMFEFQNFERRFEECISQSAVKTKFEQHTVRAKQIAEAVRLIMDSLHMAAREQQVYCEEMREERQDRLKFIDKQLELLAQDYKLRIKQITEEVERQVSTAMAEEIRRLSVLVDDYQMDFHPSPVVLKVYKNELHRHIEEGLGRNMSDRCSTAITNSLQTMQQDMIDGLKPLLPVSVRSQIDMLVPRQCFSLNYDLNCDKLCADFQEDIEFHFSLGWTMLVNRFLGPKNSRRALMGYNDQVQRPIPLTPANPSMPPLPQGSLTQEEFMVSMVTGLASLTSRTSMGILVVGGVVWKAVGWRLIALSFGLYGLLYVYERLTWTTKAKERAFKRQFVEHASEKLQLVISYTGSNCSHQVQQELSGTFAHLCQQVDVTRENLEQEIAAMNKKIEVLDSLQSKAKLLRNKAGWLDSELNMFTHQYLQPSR
Chain of UniProt P23368 (P23368 whole entry, looked up): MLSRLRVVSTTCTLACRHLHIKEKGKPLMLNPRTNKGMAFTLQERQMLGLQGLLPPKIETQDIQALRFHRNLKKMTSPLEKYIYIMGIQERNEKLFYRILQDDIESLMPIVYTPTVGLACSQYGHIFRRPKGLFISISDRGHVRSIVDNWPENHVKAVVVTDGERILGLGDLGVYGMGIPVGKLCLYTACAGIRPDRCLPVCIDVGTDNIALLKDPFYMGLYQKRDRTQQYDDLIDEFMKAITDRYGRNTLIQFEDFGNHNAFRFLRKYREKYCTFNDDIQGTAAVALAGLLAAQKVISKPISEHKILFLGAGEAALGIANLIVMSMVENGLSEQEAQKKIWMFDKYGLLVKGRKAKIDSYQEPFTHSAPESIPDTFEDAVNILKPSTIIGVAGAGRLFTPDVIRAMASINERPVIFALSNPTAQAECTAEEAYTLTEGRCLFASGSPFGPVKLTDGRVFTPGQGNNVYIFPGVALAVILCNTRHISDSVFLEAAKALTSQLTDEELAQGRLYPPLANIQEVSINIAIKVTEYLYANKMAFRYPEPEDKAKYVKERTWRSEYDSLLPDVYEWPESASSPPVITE

Target	log2 fold change [1]	log2 fold change (crizotinib)	log2 fold change [2]	log2 fold change [3]	log2 fold change (duvelisib)	log2 fold change (gandotinib)	log2 fold change (tozasertib)	log2 fold change [4]	log2 fold change (doramapimod)	log2 fold change (ispinesib)	log2 fold change (bafetinib)	log2 fold change [5]	log2 fold change (nilotinib)	log2 fold change [6]	log2 fold change (dasatinib)	log2 fold change [7]	log2 fold change [8]	log2 fold change [9]	log2 fold change (tipifarnib)	log2 fold change (mubritinib)
KEAP1 (UniProt Q14145)	0.011	-0.077	-0.095	0.111	0.008	-0.176	0.077	0.049	0.089	-0.102	-0.057	0.032	-0.108	-0.108	-0.027	0.021	-0.085	-0.07	-0.047	0.037
MFN2 (UniProt O95140)	0.028	-0.109	0	0.022	-0.048	0.028	-0.013	0.041	0.039	-0.208	-0.106	0.068	-0.002	-0.022	-0.024	-0.01	-0.004	0.018	-0.004	0.019
MAP2K2 (UniProt P36507)	0.013	-0.055	0.069	-0.052	0.02	-0.069	-0.041	-0.01	-0.038	-0.058	-0.081	0.007	-0.003	-0.154	-0.092	-0.018	0.023	0.098	0.015	0.017
MAP2K7 isoform 4 (UniProt O14733)	0.017	-0.112	0.003	-0.003	0.018	-0.055	-0.057	-0.038	0	-0.051	-0.086	0	-0.035	0.025	-0.075	-0.039	-0.006	0.02	0.027	-0.018
ME2 (UniProt P23368)	-0.027	0.282 (active)	-0.048	0.009	0.043	-0.016	-0.001	-0.002	-0.016	0.334 (active)	-0.012	-0.087	0.138	0.029	-0.052	-0.015	-0.076	0.001	0.107	-0.074
LONP2 (UniProt Q86WA8)	-0.004	0.072	0.026	0.113	-0.017	0.017	0.073	-0.094	0.073	0.092	-0.037	-0.054	0.26	-0.187	0.024	-0.065	0.055	-0.131	0.012	0.063
LEMD2 (UniProt Q8NC56)	-0.001	-0.286 (active)	0.084	-0.057	-0.016	-0.17	0.008	0.109	0.079	-0.438 (active)	-0.036	-0.008	-0.035	-0.123	-0.079	0.011	0.089	0.008	-0.045	-0.021
KIAA1324L (UniProt A8MWY0)	0.081	-0.125	0.06	0.062	-0.027	0.076	-0.036	-0.057	0.051	-0.124	-0.099	0.022	0.042	-0.031	0.025	-0.003	0.022	0.029	0.047	0.091
ILVBL (UniProt A1L0T0)	0.055	0	0.058	0.061	0.106	0.02	-0.067	-0.005	-0.003	0.213 (active)	0.065	-0.049	0.074	0.011	-0.09	-0.025	0.247	-0.005	-0.047	0.041
MIER1 isoform 12 (UniProt Q8N108)	0.009	-0.027	0.035	-0.034	-0.012	-0.004	-0.021	0.035	0.026	-0.029	-0.016	0.031	0.012	-0.083	-0.028	-0.061	0.056	-0.041	-0.004	0.052
LRRFIP1 (UniProt Q32MZ4)	-0.005	0.037	0	0.025	0.011	0.056	-0.027	-0.059	-0.025	-0.019	-0.034	-0.043	0.008	0.002	0.038	-0.016	0.024	0.013	0.016	0.035
MAST4 (UniProt O15021)	-0.041	-0.188	0.064	-0.114	0.091	-0.301	-0.03	0.053	-0.088	0.007	-0.029	0.034	-0.073	-0.757 (active)	-0.112	-0.004	0.131	0.09	-0.087	-0.003
METTL18 (UniProt O95568)	0.003	-0.043	0.053	-0.012	0.004	-0.045	-0.115	0.012	-0.001	0.004	-0.091	-0.049	-0.092	0.028	0.054	-0.023	-0.022	-0.087	0.019	0.036
MAPK8 isoform 3 (UniProt P45983)	0.003	-0.08	0.092	-0.096	0.018	0.254	-0.127	0.096	-0.019	-0.008	-0.011	-0.048	0.022	0.415 (active)	-0.318	0.495 (active)	0.047	-0.058	0.001	-0.179
MARCKS (UniProt P29966)	0.022	0.198	-0.042	-0.191	0.006	0.234	-0.068	0.025	0	-0.031	-0.102	-0.133	0.053	-0.003	0.022	-0.007	0.033	0.034	-0.002	-0.017
LSS (UniProt P48449)	0.043	0.77 (active)	0.081	0.02	0.044	0.044	0.103	0.017	0.024	0.111	0.393	0	-0.046	0.047	0	0.013	0.145	0	-0.039	0.193
